# Experimental data: PubChem BioAssay AID463173 (ICCB-Longwood Screening Facility, Harvard Medical School, 2010)
# Among all 52,000 compounds or so, about 1,700 (3.3%) were called active. The full list was thinned out, with actives kept by preference. A number with no mark means an inactive call. Rule as the data show it: active = survival mostly below about 52% (no sharp cut-off); inactive = mostly above about 56%.
# Test system: Wild type
# Assay: S. aureus survival, RN4220 and DeltatarO strains – OD600, teichoic acid synthesis inhibitors, primary screen (AID 463173)
# Settings: S. aureus RN4220 wild type/DeltatarO growth, OD600, 18 h, hits give low values, concentration not given here
row,SMILES,survival
1,CCSc1nnc(NC(=O)c2cccn(Cc3ccccc3Cl)c2=O)s1,71%
2,O=C1NC(=O)N(Cc2ccco2)C(=O)/C1=C\c1ccco1,111%
3,CCCOc1ccc(C2SCC(=O)Nc3c2c(C)nn3-c2cccc(C)c2)cc1OC (configuration not stated),62%
4,N#Cc1cc2c(nc1SCC(=O)Nc1ccc(F)c(Cl)c1)C1CCN2CC1,-2% (active)
5,Nc1c(C(=O)Nc2cccc(Br)c2)sc2nc3c(cc12)N1CCC3CC1,63%
6,Cc1cccc2sc(NC(=O)c3cccn(Cc4ccccc4)c3=O)nc12,78%
7,Cc1ccc(NC(=O)N(Cc2ccc3c(c2)OCO3)C2CCN(Cc3ccccc3)CC2)cc1Cl,133%
8,CCc1ccc(OCC(=O)N2CCN(CCc3ccccn3)CC2)cc1,83%
9,Cc1ccc(Cn2cccc(C(=O)Nc3cc(C)on3)c2=O)cc1,81%
10,N#CC(C#N)=Cc1cc(Br)cs1,94%
11,CCCc1nc(SC)ncc1C(=O)Nc1ccc(Cl)cc1C(=O)c1ccccc1,84%
12,Cc1ccccc1-n1c(/C=C/c2ccc(O)cc2)nc2ccccc2c1=O,48%
13,CCOC(=O)c1ccc(NC(=O)CSc2nc3c(cc2C#N)N2CCC3CC2)cc1,84%
14,Nc1c(C(=O)Nc2ccc(Cl)c(C(F)(F)F)c2)sc2nc3c(cc12)N1CCC3CC1,1% (active)
15,O=C1NC(=O)C(C(CC(=O)c2ccccc2)c2ccccc2)C(=O)N1 (configuration not stated),116%
16,Cc1ccc(C)c(CN2C(=O)c3ccccc3Sc3ccc(C(=O)N4CCC5(CC4)OCCO5)cc32)c1,14% (active)
17,Cc1ccc(NC(=O)N(Cc2ccc3c(c2)OCO3)C2CCN(Cc3ccccc3)CC2)cc1F,76%
18,Nc1c(C(=O)Nc2ccc(F)c(Cl)c2)sc2nc3c(cc12)N1CCC3CC1,105%
19,CCOc1ccc(CC2(CCc3ccncc3)C(=O)NC(=O)NC2=O)cc1,96%
20,COc1ccccc1C1SCC(=O)Nc2c1c(C)nn2-c1cccc(C)c1 (configuration not stated),-10% (active)
21,CC(C)C(=O)c1cn(Cc2ccccc2C#N)c2ccccc12,115%
22,Cc1ccc(CN2C(=O)c3ccccc3Sc3ccc(C(=O)N4CCC5(CC4)OCCO5)cc32)cc1,75%
23,CC(c1ccccc1F)n1cc(C(=O)NC2CCCC2)nn1 (configuration not stated),103%
24,Cc1cc(NC(=O)c2cccn(Cc3cccc(Cl)c3)c2=O)no1,72%
25,CC(=O)c1ccc(NC(=O)c2sc3nc4c(cc3c2N)N2CCC4CC2)cc1,95%

row,SMILES,survival
1,COc1cccc(-n2c(/C=C/c3cccc(C)c3)nc3ccccc3c2=O)c1,0% (active)
2,O=C(CN1C(=O)CN=C(c2ccccc2)c2ccccc21)Nc1cccc(C(F)(F)F)c1,48%
3,Cc1cccc(-n2c(/C=C/c3c(C)[nH]c4ccccc34)nc3ccccc3c2=O)c1,108%
4,COc1ccc(CN2C(=O)CC(=O)NC2=S)cc1,107%
5,O=S1(=O)N(Cc2ccccc2)CCCN1Cc1ccc(F)cc1Cl,76%
6,O=c1c2ccccc2nc(/C=C\c2ccc(F)cc2)n1-c1ccccc1F,71%
7,COc1ccccc1-n1c(/C=C/c2ccccc2)nc2ccccc2c1=O,80%
8,CCOc1nc(NCc2ccco2)nc(N2CC3CC(C2)c2cccc(=O)n2C3)n1 (configuration not stated),104%
9,COc1ccc(-n2c(/C=C\c3ccccc3F)nc3ccccc3c2=O)c(OC)c1,68%
10,N#Cc1cccc(NC(=O)CSc2nc3c(cc2C#N)N2CCC3CC2)c1,76%
11,CCCOc1ccc(CCN)cc1Cl,107%
12,CCc1cc2c(s1)NC(=O)CN=C2c1cccs1,112%
13,O=C(Nc1ccc(Br)cc1C(=O)c1ccccc1Cl)c1ccc(Br)cc1,136%
14,COc1ccc(-c2nc(CN3C(=O)CN=C(c4ccccc4)c4ccccc43)c(C)o2)cc1,93%
15,Cn1cc(C=C(C#N)C#N)c2ccccc21,114%
16,NC(=O)CN1C2CCC1CC(NC(=O)C1CC1)C2 (configuration not stated),103%
17,O=C(Nc1ccc2c(c1)OCO2)c1cccn(Cc2cccc([N+](=O)[O-])c2)c1=O,77%
18,O=S1(=O)N(Cc2ccccc2Cl)CCCN1Cc1ccccc1Cl,-4% (active)
19,N#Cc1cc2c(nc1SCC(=O)Nc1ccc(C(F)(F)F)cc1)C1CCN2CC1,0% (active)
20,O=C(COc1ccccc1)N1CCN(Cc2ccc(Br)cc2)CC1,100%
21,Nc1c(C(=O)Nc2ccc(Br)cc2F)sc2nc3c(cc12)N1CCC3CC1,134%
22,CSc1ncc(C(=O)Nc2ccc(Cl)cc2C(=O)c2ccccc2)c(C)n1,88%
23,Cc1ccccc1-n1c(/C=C/c2ccc(N(C)C)cc2)nc2ccccc2c1=O,7% (active)
24,CCCCn1c(=O)c(C(=O)NC)c(O)c2ccccc21,112%
25,Nc1c(C(=O)Nc2ccc(Cl)cc2)sc2nc3c(cc12)N1CCC3CC1,95%

row,SMILES,survival
1,O=C(Nc1ccc2c(c1)OCO2)c1cccn(Cc2ccc(F)cc2)c1=O,59%
2,N#Cc1cc2c(nc1SCC(=O)Nc1ccc(Cl)c(C(F)(F)F)c1)C1CCN2CC1,2% (active)
3,CC(C)(C)c1ccc(OCC(=O)Nc2ccc(Cl)cc2C(=O)c2ccccc2)cc1,63%
4,COc1ccc(NC(=O)CCc2nc(C3=CCN(Cc4cccc(Cl)c4)CC3)no2)cc1OC,76%
5,Cc1cccc(NC(=O)Cn2cc(C(=O)c3ccccc3)c3ccccc32)c1C,71%
6,Cc1ccccc1-n1c(/C=C/c2c(C)[nH]c3ccccc23)nc2ccccc2c1=O,6% (active)
7,Cc1c(C(c2ccc(Br)cc2)c2c(O)c3ccccc3oc2=O)c(=O)n(-c2ccccc2)n1C (configuration not stated),69%
8,Nc1c(C(=O)Nc2ccc(OC(F)(F)F)cc2)sc2nc3c(cc12)N1CCC3CC1,167%
9,O=C(c1ccc2c(c1)N(Cc1ccc(F)cc1Cl)C(=O)c1ccccc1S2)N1CCC2(CC1)OCCO2,78%
10,O=S1(=O)N(Cc2ccccc2)CCCN1Cc1cccc(Cl)c1,78%
11,Cc1ccc(-n2c(/C=C\c3ccc(F)c(F)c3)nc3ccccc3c2=O)c(C)c1,68%
12,COc1ccccc1NC(=O)N(Cc1ccc2c(c1)OCO2)C1CCN(Cc2ccccc2)CC1,78%
13,Cc1ccc(Cl)cc1NC(=O)N(Cc1ccc2c(c1)OCO2)C1CCN(Cc2ccccc2)CC1,14% (active)
14,CN1CCC2(CC1)CC(NC=O)c1ccccc1O2 (configuration not stated),108%
15,Cc1cc(-n2c(/C=C/c3ccc(Br)s3)nc3ccccc3c2=O)ccc1Br,66%
16,CN1CCc2c(C#N)c(Cl)nc(NCc3ccccc3)c2C1,103%
17,O=c1c2ccccc2nc(/C=C\c2ccccc2F)n1-c1ccc(O)cc1,73%
18,N#Cc1cc2c(nc1SCC(=O)Nc1cccc(F)c1)C1CCN2CC1,-3% (active)
19,CN1C(=O)C(=Cc2ccco2)C(=O)N(C)C1=O,109%
20,CCCCCn1c(=O)c(C(=O)Nc2ccccc2S(N)(=O)=O)c(O)c2ccccc21,0% (active)
21,O=C1CN=C(c2ccccc2Cl)c2cc(Cl)ccc2N1Cc1cccc(Cl)c1,128%
22,Cc1cccc(CN2CCN(C(=O)COc3ccccc3)CC2)c1,108%
23,Cc1ccc(OCC(=O)Nc2ccc(Cl)cc2C(=O)c2ccccc2)cc1C,75%
24,CSc1nc2ccccc2c(=O)n1-c1ccccc1C,107%
25,Cc1ccc(NC(=O)N(Cc2ccc3c(c2)OCO3)C2CCN(Cc3ccccc3)CC2)cc1C,-1% (active)

row,SMILES,survival
1,CCC(C)N1CCN(Cc2ccccc2)CC1 (configuration not stated),111%
2,N#Cc1cc2c(nc1SCC(=O)Nc1cccc(C(F)(F)F)c1)C1CCN2CC1,0% (active)
3,COc1ccc(CC2C(=O)N(C)C(=O)N(C)C2=O)cc1,112%
4,CCOC(=O)c1ccc(NC(=O)c2sc3nc4c(cc3c2N)N2CCC4CC2)cc1,84%
5,COC(=O)c1ccc(NC(=O)c2cccn(Cc3ccccc3C)c2=O)cc1,88%
6,COc1ccc(CN2CCNCC2)cc1,98%
7,Cc1oc(-c2ccc(Cl)cc2)nc1CN1C(=O)CN=C(c2ccccc2)c2ccccc21,80%
8,COc1ccc(CNCC(=O)N2CCC3(CC2)OCCO3)cc1,107%
9,Cc1cccc(Cn2cccc(C(=O)Nc3nnc(C)s3)c2=O)c1,71%
10,CCCSc1nc2ccccc2c(=O)n1-c1ccccc1OC,-1% (active)
11,O=C(Nc1ccccc1)N(Cc1ccc2c(c1)OCO2)C1CCN(Cc2ccccc2)CC1,78%
12,CCCCc1nn2c(=O)cc(COC(=O)Cc3ccccc3)nc2s1,84%
13,COc1cc(OC)cc(C(=O)Nc2ccc(Cl)cc2C(=O)c2ccccc2Cl)c1,139%
14,CC(=O)N1CC(=O)Nc2ccc(F)cc2C1c1ccccc1 (configuration not stated),82%
15,Cc1cccc(-c2nc(CN3C(=O)CN=C(c4ccccc4)c4ccccc43)c(C)o2)c1,2% (active)
16,Cc1cccc(-n2c(/C=C/c3ccccc3O)nc3ccccc3c2=O)c1,12%
17,CCC(N)C(=O)c1ccc(Cl)cc1 (configuration not stated),105%
18,O=C(Nc1ccc(Cl)cc1C(=O)c1ccccc1)c1ccccc1Br,5% (active)
19,CCOc1ccc2nc(NC(=O)c3cccn(Cc4ccc(C)cc4)c3=O)sc2c1,76%
20,O=C(Nc1ccc(Br)cc1C(=O)c1ccccc1)c1ccccc1,-1% (active)
21,CC(C)(C)c1ccc(C(=O)Nc2ccc(Cl)cc2C(=O)c2ccccc2)cc1,3% (active)
22,O=C(Nc1ccc(Cl)cc1C(=O)c1ccccc1)c1cc(Cl)cc(Cl)c1,140%
